The first experiment deals with Solute carrier family 2, facilitated glucose transporter member 1 (Homo sapiens) (UniProt P11166). The experiment can be described thus: ST_JUDE_LEISH: Cytotoxicity at 2uM final concentration against transgenic Leishmania Mexicana promastigotes LmGLUT1 that are glucose transport deficient and complemented with the human glucose transporter GLUT1. Activity is measured by DNA content using SYBR green in vitro. Type of experiment: functional.
Sequence of Solute carrier family 2, facilitated glucose transporter member 1 (Homo sapiens) (P11166 whole entry): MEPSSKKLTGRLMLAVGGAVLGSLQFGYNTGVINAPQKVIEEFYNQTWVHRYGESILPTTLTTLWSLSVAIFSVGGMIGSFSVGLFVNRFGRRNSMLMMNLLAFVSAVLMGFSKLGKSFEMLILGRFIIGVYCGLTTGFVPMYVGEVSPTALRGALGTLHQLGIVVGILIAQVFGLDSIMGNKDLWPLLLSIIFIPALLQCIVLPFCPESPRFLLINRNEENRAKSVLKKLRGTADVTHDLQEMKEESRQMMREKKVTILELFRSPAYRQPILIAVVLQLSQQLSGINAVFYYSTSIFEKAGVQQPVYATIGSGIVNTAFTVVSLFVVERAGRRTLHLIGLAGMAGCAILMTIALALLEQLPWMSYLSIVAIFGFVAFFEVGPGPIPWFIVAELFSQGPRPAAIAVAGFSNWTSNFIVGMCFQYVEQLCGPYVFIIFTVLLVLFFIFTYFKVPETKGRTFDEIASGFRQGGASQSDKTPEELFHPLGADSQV
For `CC(=O)c1cccc2c(NC(=O)Nc3ccc4nccc(N5CCN(C)CC5)c4c3)cccc12`, the inhibition is 7.67%.
For `COC(=O)c1ccc2c(c1)nc(Nc1cccc(F)c1)n2CC(O)c1ccccn1` (centres undefined), the inhibition was found to be 4.12%.
Still for that read-out and setting: then `COc1ccc(-c2cnc(N)c(-c3ccc(O)c(OC)c3)c2)cn1`, with 0.58%; and `O=C(Nc1cccc(-c2ccc(-c3nc4cc(C(F)(F)F)ccc4[nH]3)s2)c1)c1c[nH]cn1`, with 0.15%; and `CCc1cccc2c(C#N)cn(CC(=O)Nc3ccc(OC)cc3)c12`, with 0.84%.
Regarding `CC(=O)N1N=C(c2ccc(F)cc2)Sc2c1nc(-c1ccccc1)n2C(C)=O`, the inhibition was determined as 8.6%.
Turning to `Cc1cc(Nc2ccncc2)n2nc(C)c(-c3ccc(Cl)cc3)c2n1`, the inhibition came to 11.6%.
With `CN(C)c1ccc(CN2CCC(NC(=O)c3ccc(-c4ccc(N(C)C)cc4)s3)CC2)cc1`, the inhibition worked out at 1.4%.
Regarding `COc1ccc2nc(-c3ccc(C(=O)NCCCN4CCN(c5cc(Cl)ccc5OC)CC4)cc3OC)[nH]c2c1`, the inhibition was 2.79%.
As to `O=C(Nc1cccc(-c2nn3ncccc3c2-c2ccnc(Nc3ccc(N4CCOCC4)cc3)n2)c1)c1c(F)cccc1F`, the inhibition came out at 10.7%.
As for `O=S(=O)(c1cccc(Br)c1)N1CCCCC(c2ccc(C(F)(F)F)cc2)=N1`, the inhibition was 1.84%.
Take `CC(C)COc1ccc(Cl)cc1Cc1ccc(-c2nc3ccc(Br)cc3[nH]2)o1`: the inhibition turned out to be 5.75%.
Turning to `Cc1cccc2nc(-c3cccc(-c4cccc(CNCc5cccc(N)c5)c4)c3)[nH]c12`, the inhibition turned out to be 1.24%.
In the case of `C[C@H](Cc1ccc(OCCCCCOc2ccc(C[C@@H](C)NC[C@H](O)c3cccc(Cl)c3)cc2)cc1)NC[C@H](O)c1cccc(Cl)c1`, the inhibition worked out at 106%.
Take `O=C(Nc1ccc2c(c1)CCN2C1CCN(Cc2csc3ccccc23)C1)c1ccco1` (centres undefined): the inhibition stood at 2.05%.
On to `O=C(CCn1cncn1)N1CCCC(c2[nH]c3ccccc3c2-c2ccncc2)C1` (centres undefined), for which the inhibition is -2.2%.
For `O=C(NCCCN1CCCC1=O)NCc1ccccc1`, the inhibition came out at 0.3%.
On to `COc1ccc2nc(N3CCN(C(=O)OC(C)(C)C)CC3)nc(NCCCc3ccccc3)c2c1`, for which the inhibition came out at 28.4%.
As for `O=C(CCc1cccnc1)Nc1cccc(-c2ccc(-c3nc4cc(C(F)(F)F)ccc4[nH]3)s2)c1`, the inhibition is -0.82%.
With `CCCCNCc1ccc(-c2nc(CN(CCCn3ccnc3)C(=O)C3COc4ccccc4O3)cs2)cc1` (centres undefined), the inhibition came out at 0.43%.
In the case of `Cc1ccc(C(=O)Nc2ccc(Nc3ccnc4cc(-c5ccccn5)ccc34)cc2O)cc1`, the inhibition is 7.39%.
As for `CCCc1cc(=O)[nH]c(-n2nc(C)cc2NC(=O)c2cc3ccccc3o2)n1`, the inhibition was 12.6%.
For `O=C(/C=C/c1ccc(Cl)c(Cl)c1)NCCCCCN1CCC(NC(=S)Nc2cccc(Cl)c2)CC1`, the inhibition was found to be 2.06%.
On to `CCOC(=O)c1nc2ccc(SC3CCCCC3)cn2c1Br`, for which the inhibition turned out to be 1.75%.

The target in the next experiment is Hexose transporter 1 (Plasmodium falciparum) (UniProt O97467). Briefly: ST_JUDE_LEISH: Cytotoxicity at 2uM final concentration against transgenic Leishmania Mexicana promastigotes LmPfHT that are glucose transport deficient and complemented with the Plasmodium falciparum hexose transporter. Activity is measured by DNA content using SYBR green in vitro. The class given is functional.
For the compound `CCC(C)C#Cc1c(C)nc(N)nc1N` (centres undefined), the inhibition stood at 0.61%.
As for `CNC(=O)C(NC(=O)c1ccccc1C(=O)OC)c1ccccc1` (centres undefined), the inhibition was 0.32%.
Turning to `N=c1n(CCN2CCCCC2)c2ccccc2n1CC(O)c1ccc(Cl)c(Cl)c1` (centres undefined), the inhibition was -0.46%.
Regarding `Fc1cc(Cl)ccc1Nc1ccnc2cc(-c3ccc(CN4CCOCC4)o3)ccc12`, the inhibition was 52.9%.
Consider `COc1c(CNCCCCCCNCc2cc(Cl)c3ccccc3c2OC)cc(Cl)c2ccccc12`, for which the inhibition was determined as 7.04%.
Same read-out and setting: then `O=C(Nc1ccc(Cl)cc1Cl)N[C@H]1CCN(CCCCCNC(=O)C2CC2c2ccc(Cl)c(Cl)c2)C1` (some centres undefined), with 4.63%; and `Nc1cc(-c2cccc(Cl)c2)nn1-c1ccnc2cc(Cl)ccc12`, with -0.13%; and `O=C(Nc1ccccc1F)NC1CCN(c2ccnc(Nc3ccc(F)cc3)n2)C1` (centres undefined), with 0.72%.
As to `CN(C)c1nc2cc(-n3cnc4cc(-c5ccc(Cl)cc5)sc4c3=O)ccc2n1CCCN1CCCC1`, the inhibition turned out to be 13.9%.
Regarding `CN(c1ccc(NC(=O)c2ccc(F)cc2)cc1)C1CCN(Cc2cccc(F)c2)C1` (centres undefined), the inhibition is -0.15%.
As to `Cc1[nH]c(C)c(-c2ccc(OCc3ccc(F)cc3)cc2)c(=O)c1Cl`, the inhibition is -0.27%.
Consider `CC(C)CNCc1ccc(-c2ccccc2CNC2CCN(Cc3ccccc3)CC2)cc1`, for which the inhibition was 7.66%.
For `Oc1ccc(CCNc2nc(NCc3cccc(OCc4cccc(F)c4)c3)nc(N3CCNCC3)n2)cc1`, the inhibition amounted to 0.71%.
Same read-out and setting: the result for `Cc1cc(C)cc(OCC(O)CN(Cc2cc(Cl)cc(Cl)c2)C(=O)Nc2ccc(Cl)cc2)c1` (centres undefined) reads -0.94%; that for `O=C1NC(=O)C(c2ccc(Cl)cc2)=C1Nc1cccc(S(=O)(=O)C(F)(F)F)c1`, 0.65%.
Take `Cc1ccccc1C1CCN(C2CCC(NC(=O)c3cc4cc(Cl)ccc4o3)CC2)CC1` (centres undefined): the inhibition was 1.17%.
As for `CC(=O)c1cccc2c(NC(=O)Nc3ccc4nccc(N5CCN(C)CC5)c4c3)cccc12`, the inhibition turned out to be 6.04%.
Regarding `COC(=O)c1ccc2c(c1)nc(Nc1cccc(F)c1)n2CC(O)c1ccccn1` (centres undefined), the inhibition turned out to be 3.8%.
Consider `COc1ccc(-c2cnc(N)c(-c3ccc(O)c(OC)c3)c2)cn1`, for which the inhibition worked out at 0.38%.
For the compound `O=C(Nc1cccc(-c2ccc(-c3nc4cc(C(F)(F)F)ccc4[nH]3)s2)c1)c1c[nH]cn1`, the inhibition was -0.45%.
Consider `CCc1cccc2c(C#N)cn(CC(=O)Nc3ccc(OC)cc3)c12`, for which the inhibition came to 3.26%.
Take `CC(=O)N1N=C(c2ccc(F)cc2)Sc2c1nc(-c1ccccc1)n2C(C)=O`: the inhibition worked out at 7.94%.
Same read-out and setting: the result for `Cc1cc(Nc2ccncc2)n2nc(C)c(-c3ccc(Cl)cc3)c2n1` reads 9.35%; that for `CN(C)c1ccc(CN2CCC(NC(=O)c3ccc(-c4ccc(N(C)C)cc4)s3)CC2)cc1`, -0.22%.
Still for that read-out and setting: then `COc1ccc2nc(-c3ccc(C(=O)NCCCN4CCN(c5cc(Cl)ccc5OC)CC4)cc3OC)[nH]c2c1`, with 1.93%.
For the compound `O=C(Nc1cccc(-c2nn3ncccc3c2-c2ccnc(Nc3ccc(N4CCOCC4)cc3)n2)c1)c1c(F)cccc1F`, the inhibition was determined as 16.6%.
Regarding `O=S(=O)(c1cccc(Br)c1)N1CCCCC(c2ccc(C(F)(F)F)cc2)=N1`, the inhibition was determined as 3.68%.
Regarding `CC(C)COc1ccc(Cl)cc1Cc1ccc(-c2nc3ccc(Br)cc3[nH]2)o1`, the inhibition came out at 5.74%.
As to `Cc1cccc2nc(-c3cccc(-c4cccc(CNCc5cccc(N)c5)c4)c3)[nH]c12`, the inhibition turned out to be 2.66%.
On the same count and under the same terms, the result for `C[C@H](Cc1ccc(OCCCCCOc2ccc(C[C@@H](C)NC[C@H](O)c3cccc(Cl)c3)cc2)cc1)NC[C@H](O)c1cccc(Cl)c1` reads 104%; that for `O=C(Nc1ccc2c(c1)CCN2C1CCN(Cc2csc3ccccc23)C1)c1ccco1` (centres undefined), 2.08%.
For the compound `O=C(CCn1cncn1)N1CCCC(c2[nH]c3ccccc3c2-c2ccncc2)C1` (centres undefined), the inhibition is -3.57%.
On to `O=C(NCCCN1CCCC1=O)NCc1ccccc1`, for which the inhibition was -0.23%.
As for `COc1ccc2nc(N3CCN(C(=O)OC(C)(C)C)CC3)nc(NCCCc3ccccc3)c2c1`, the inhibition is 23.1%.
With `O=C(CCc1cccnc1)Nc1cccc(-c2ccc(-c3nc4cc(C(F)(F)F)ccc4[nH]3)s2)c1`, the inhibition amounted to 1.89%.
For `CCCCNCc1ccc(-c2nc(CN(CCCn3ccnc3)C(=O)C3COc4ccccc4O3)cs2)cc1` (centres undefined), the inhibition was 4.78%.
Take `Cc1ccc(C(=O)Nc2ccc(Nc3ccnc4cc(-c5ccccn5)ccc34)cc2O)cc1`: the inhibition was determined as 10%.
Turning to `CCCc1cc(=O)[nH]c(-n2nc(C)cc2NC(=O)c2cc3ccccc3o2)n1`, the inhibition was 13.1%.
Regarding `O=C(/C=C/c1ccc(Cl)c(Cl)c1)NCCCCCN1CCC(NC(=S)Nc2cccc(Cl)c2)CC1`, the inhibition was 0.6%.
On to `CCOC(=O)c1nc2ccc(SC3CCCCC3)cn2c1Br`, for which the inhibition worked out at 0.06%.

Broadly, the inhibition is the change of the read-out against control, counted positive when it falls.
